This passage reports Potency and outcome results from PubChem BioAssay (Tox21).

Test [1] in a line: qHTS assay for small molecule agonists of the p53 signaling pathway (AID 651631; calls by dose curve; note: nearly all actives have a fitted effect of over 15% in size; note: potency is the fitted concentration of half-maximal effect). The procedure, abridged: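 p53RE-bla HCT-116 cells; compounds 16 h, 37 °C; LiveBLAzer B/G FRET substrate 2 h RT; fluorescence intensity read-out, qHTS format.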
For orientation: In qHTS, concentration-response curves come from the screen itself.

The nature of test [2]: qHTS assay for small molecule agonists of the p53 signaling pathway - cell viability (AID 651633; calls by dose curve;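 note: p53RE-bla HCT reporter cells with a stable beta-lactamase p53 reporter; series mostly up to about 83 µM; nearly all actives have a fitted effect of over 30% in size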). The procedure, abridged: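 p53RE-bla cells, seeded at 4,000 per well and rested 5 h at 37 C/5% CO2, received compounds in DMSO for 16 h at 37 C. CellTiter-Glo was then added, and luminescence was read after 30 min at room temperature to gauge cytotoxicity.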
Test [3] can be described thus: qHTS assay for small molecule disruptors of the mitochondrial membrane potential - cell viability (AID 720634; calls by dose curve; note: nearly all actives have a fitted effect of over 20% in size; note: potency is the fitted concentration of half-maximal effect). In outline: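 HepG2 cells, 2,000 per well, attached overnight, then treated 1 hr at 37 C, 5% CO2. Viability read as ATP by CellTiter-Glo luminescence after 30 min at room temperature. Read in the same wells as the m-MPI membrane-potential dye assay.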
A short description of test [4]: qHTS assay for small molecule disruptors of the mitochondrial membrane potential (AID 720635). Note: potency is the fitted concentration of half-maximal effect. In outline: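 HepG2 cells (2,000/well) attached overnight at 37C, then took compound for 1 hr at 37C, 5% CO2. Mito-MPS dye was added for 30 min; fluorescence was read at 490/535 nm (monomers) and 540/590 nm (aggregates).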
A short description of test [5]: qHTS assay to test for compound auto fluorescence at 590 nm (red) in HepG2 cells (AID 720674). The procedure, abridged: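 Rose Bengal sodium served as the red fluorophore standard. HepG2 monolayers (overnight attachment, MEM with 10% FBS) were exposed to test compounds for 1 hr at 37 C and read at Ex 540/Em 590 nm.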
A short description of test [6]: qHTS assay to test for compound auto fluorescence at 535 nm (green) in HepG2 cells (AID 720675).
A short description of test [7]: qHTS assay to test for compound auto fluorescence at 460 nm (blue) in HEK293 cells (AID 720678). In outline:
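HEK293 cells (2,000 per well, medium with 10% dialyzed FBS) attached for 4-5 hr at 37C, then received compound and stood overnight at 37C, 5% CO2. Blue fluorescence was read at Ex/Em 405/460 nm and expressed relative to triamterene.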

Test [8] is described as follows: qHTS assay to test for compound auto fluorescence at 590 nm (red) in HEK293 cells (AID 720679). In outline: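 HEK293 cells (2,000/well, medium with 10% dialyzed FBS) attached for 4-5 hr at 37C, received 23 nL compound and were incubated overnight at 37C, 5% CO2. Red fluorescence was then read at 540/590nm Ex/Em, referenced to Rose Bengal sodium.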
Test [9] in a line: qHTS assay to test for compound auto fluorescence at 535 nm (green) in HEK293 cells (AID 720680).
Test [10] is described as follows: qHTS assay to test for compound auto fluorescence at 460 nm (blue) in HEK293 cell free culture (AID 720681). The procedure, abridged:
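Test compounds were pinned into cell-free culture medium (DMEM with 10% FBS) and fluorescence was read directly at Ex/Em 405/460 nm. Signals were expressed as fluorescence equivalents of triamterene, with DMSO vehicle as control.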

Test [11] is described as follows: qHTS assay to test for compound auto fluorescence at 535 nm (green) in HEK293 cell free culture (AID 720682). In outline:
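Cell-free medium (DMEM, 10% FBS) receives compound or DMSO by pintool. Plate read directly at Ex 485/Em 535 nm. Signal converted to fluorescein equivalency.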

A short description of test [12]: qHTS assay to test for compound auto fluorescence at 590 nm (red) in HEK293 cell free culture (AID 720683). In outline: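 Tox21 10K library compounds were pinned into cell-free DMEM with 10% FBS and fluorescence was read at excitation 540 nm. Activity is expressed as Rose Bengal sodium equivalency.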
Test [13] is described as follows: qHTS assay to test for compound auto fluorescence at 590 nm (red) in HepG2 cell free culture (AID 720684). The procedure, abridged:
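Red fluorescence (540 nm excitation, 590 nm emission) was measured after compound transfer into cell-free MEM supplemented with 10% FBS. Values are equivalencies against Rose Bengal sodium.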

Test [14] can be described thus: qHTS assay to test for compound auto fluorescence at 460 nm (blue) in HepG2 cell free culture (AID 720685). The procedure, abridged:
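Compound (23 nL) or DMSO pinned into cell-free MEM with 10% FBS; blue fluorescence read at 405/460 nm excitation/emission, expressed as auto-fluorescence equivalency to triamterene.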

Test [15] is described as follows: qHTS assay to test for compound auto fluorescence at 535 nm (green) in HepG2 cell free culture (AID 720686).
Test [16] can be described thus: qHTS assay to test for compound auto fluorescence at 460 nm (blue) in HepG2 cells (AID 720687). The procedure, abridged: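 Cells (2,000/well in MEM with 10% FBS) attached overnight at 37 C, then were exposed to compound or DMSO for 1 hr at 37 C, 5% CO2. Fluorescence read at Ex/Em 405/460 nm, expressed as triamterene-equivalent signal.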
Test [17] deals with Glucocorticoid receptor (Homo sapiens) (UniProt P04150). Kind of test: qHTS assay to identify small molecule agonists of the glucocorticoid receptor (GR) signaling pathway (AID 720691; active = well fitted activation curve with a large enough effect in the signal ratio in the repeat runs, not every such curve was filed as active; inconclusive = weak or mixed curves, or effect the other way; inactive = no such curve, though single readings can be large or run the other way; the % refers to the signal ratio; note: potency is the fitted concentration of half-maximal effect). In outline:
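GR-bla HeLa cells carrying a GRE-driven beta-lactamase reporter, exposed to compounds for 18 h at 37 C. Reporter activation read as fluorescence after 2 h with LiveBLAzer B/G FRET substrate at room temperature.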

For test [18] the target is unchanged. Kind of test: qHTS assay to identify small molecule antagonists of the glucocorticoid receptor (GR) signaling pathway (AID 720692; active = well fitted inhibition curve with a large enough effect in the signal ratio in the repeat runs, not every such curve was filed as active; inconclusive = weak or mixed curves, or effect the other way; inactive = no such curve, though single readings can be large or run the other way; the % refers to the signal ratio). In outline: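 GR-bla HeLa cells carrying a GRE-driven beta-lactamase reporter received compound after 4 h plating, then dexamethasone (5 nM final). After 18 h at 37C, the FRET substrate was loaded for 2 h at room temperature and fluorescence read.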

A short description of test [19]: qHTS assay for small molecules that induce genotoxicity in human embryonic kidney cells expressing luciferase-tagged ATAD5 (AID 651632). Note: nearly all actives have a fitted effect of over 15% in size. Note: potency is the fitted concentration of half-maximal effect. The procedure, abridged:
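HEK293T cells carrying luciferase-tagged ATAD5 were given compound or DMSO vehicle and incubated 16 hr at 37C, 5% CO2. Luciferase activity was read after 30 min at room temperature with Amplite; a rise signals genotoxic stress.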

“And” between values parts separate entries of the source, which are not always exact repeats. Identical values can stand only once. A structure can be active in one record and inactive in another. The source made the active and inactive calls. Unless noted, calls come from the whole dose curve; as a rule, active = well fitted curve in the direction sought with a large enough effect in the repeat runs; inconclusive = weak or mixed curves; inactive = no such curve, though single readings can be large; an effect the other way counts as inactive or inconclusive.

Chain of Glucocorticoid receptor (Homo sapiens) (P04150 whole entry, looked up): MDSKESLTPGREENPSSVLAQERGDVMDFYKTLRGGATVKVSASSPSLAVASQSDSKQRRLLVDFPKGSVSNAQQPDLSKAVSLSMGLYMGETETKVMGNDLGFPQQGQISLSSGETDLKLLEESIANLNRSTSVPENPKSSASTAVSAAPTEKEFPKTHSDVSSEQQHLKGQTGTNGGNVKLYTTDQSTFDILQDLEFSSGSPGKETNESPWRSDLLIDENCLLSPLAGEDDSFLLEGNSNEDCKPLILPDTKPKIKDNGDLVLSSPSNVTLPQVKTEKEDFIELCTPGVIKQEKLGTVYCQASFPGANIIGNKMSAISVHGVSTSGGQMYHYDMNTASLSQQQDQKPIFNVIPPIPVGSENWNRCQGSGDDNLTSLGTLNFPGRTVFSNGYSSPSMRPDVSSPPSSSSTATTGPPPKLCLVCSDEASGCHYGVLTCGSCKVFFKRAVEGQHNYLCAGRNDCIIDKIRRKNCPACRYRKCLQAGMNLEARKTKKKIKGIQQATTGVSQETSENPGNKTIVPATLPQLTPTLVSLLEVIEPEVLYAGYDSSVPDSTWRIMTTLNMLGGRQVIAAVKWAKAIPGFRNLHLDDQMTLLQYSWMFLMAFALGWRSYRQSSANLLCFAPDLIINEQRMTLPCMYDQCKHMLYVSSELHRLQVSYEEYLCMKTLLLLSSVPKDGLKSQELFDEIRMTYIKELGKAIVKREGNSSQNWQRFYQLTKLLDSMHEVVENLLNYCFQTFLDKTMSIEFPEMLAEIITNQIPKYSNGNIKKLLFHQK

As for `O=C(OCc1ccccc1)c1ccccc1O`, the Potency result in test [1], in [2], in test [3], in test [5], in test [6] and in test [8] was “inactive” throughout. Further, the Potency result in test [9], in [11], in [12], in test [13], in test [15] and in [17] was “inactive” each time. For the same compound, the Potency result in [18] is “inactive”. The Potency in test [4] was 61.1 µM (active). Besides, the compound was classed as inactive in [7], in test [10], in [14] and in [16].
For `Cc1cccc([N+](=O)[O-])c1C`, the Potency entry in test [1], in [19], in test [2], in [3], in [4] and in test [5] was “inactive” each time. Besides, the Potency entry in test [6], in test [8], in [9], in test [11], in [12] and in [13] was “inactive” each time. Moreover, the Potency entry in [15] was “inactive”. Moreover, the compound was called inactive in test [10], in test [14] and in test [16].
Consider `Brc1cc(Oc2cc(Br)c(Br)c(Br)c2Br)c(Br)c(Br)c1Br`, for which the Potency result in test [1], in [19], in test [2], in test [3], in test [5] and in test [6] was “inactive” each time. The Potency entry in test [8], in test [9], in [12], in test [13], in test [15] and in [17] was “inactive” in each case. The Potency entry in [18] was “inactive”. The outcome in [7], in test [10], in test [14] and in [16] was inactive.
With `Nc1ccccc1N`, the Potency in test [1] is 62.6 µM (active) and 27.3 µM (active); in [19], 2.43 µM (active); in test [4], 314 nM (active) and 686 nM (active). The Potency entry in [2], in [3], in [5], in [8], in [9] and in [11] was “inactive” throughout. In addition, the Potency result in test [12], in [13] and in test [17] was “inactive” in each case. Besides, the outcome in [10] and in [14] was inactive.
In the case of `O=CCc1ccccc1`, the Potency entry in test [1], in test [19], in [2], in test [3], in [5] and in test [6] was “inactive” each time. Further, the Potency result in test [8], in [9], in test [11], in test [12], in [13] and in test [15] was “inactive” in each case. Besides, the Potency entry in test [17] and in test [18] was “inactive” in each case. Also, in test [4], the Potency entry was “inactive and 54.5 µM (active)”. Besides, the call in test [7], in test [10], in test [14] and in test [16] was inactive.
With `COc1ccc(C(=O)CC(=O)c2ccc(C(C)(C)C)cc2)cc1`, the Potency result in [1], in test [19], in test [2], in [5], in test [6] and in test [8] was “inactive” throughout. The Potency entry in [9], in test [12], in [13], in test [15], in test [17] and in test [18] was “inactive” each time. Also, the Potency result was “inactive and 18.5 µM (active)” in test [3]; “inactive and 16.5 µM (active)” in test [4]. Further, the compound was called inactive in test [10] and in [14].
Regarding `COc1cccc2c1C(=O)c1c(O)c3c(c(O)c1C2=O)C[C@@](O)(C(=O)CO)C[C@@H]3O[C@H]1C[C@H](N)[C@H](O)[C@H](C)O1`, the Potency result in [1] was “inactive and 596 nM (active) and 243 nM (active)”; in test [19] it was “inactive and 376 nM (active)”; in [4], “inactive and 2.73 µM (active)”; in [17], 535 nM [inconclusive] (active) and 174 nM (active). The Potency entry in test [2], in test [3], in test [5], in test [6], in test [8] and in test [9] was “inactive” throughout. In addition, the Potency result in [12], in [13], in test [15] and in [18] was “inactive” in each case. In addition, the compound was classed as inactive in test [7], in test [10] and in test [14].
